KB-3-1 tox: qHTS assay for MDR1-selective chemotherapeutics: Primary screen using the parental adenocarcinoma cell KB-3-1; Potency, µM (titrated, usually from 46.1 µM), most hits filed as cytotoxic; 400,000 compounds, 1.4% hits; KB-3-1 viability, CellTiter-Glo ATP luminescence, 72 h; also: nearly all actives have a fitted effect of over 60% in size
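Parental KB-3-1 adenocarcinoma cells in phenol-red-free DMEM with 10% FBS were pin-treated with compounds at several concentrations, incubated 72 h at 37 °C, and viability read by CellTiter-Glo luminescence; concentration-effect curves were fitted after normalization.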
MCF10A rerep: A quantitative high throughput screen for small molecules that induce DNA re-replication in MCF 10a normal breast cells. MCF 10A DNA re-replication, Hoechst nuclear intensity, 48 h. Potency, µM (highest dose often 46.1 µM), usual class: activators. 350,000 compounds, 2.9% hits. AID 624296, 2012; also: nearly all actives have a fitted effect of over 50% in size
KB-V1 cytotox: qHTS assay for MDR1-selective chemotherapeutics: Primary screen using the drug-selected MDR subline cells KB-V1. Potency, µM (titrated, usually from 46.1 µM), usual class: cytotoxic. KB-V1 MDR cells viability, CellTiter-Glo, 72 h. 400,000 compounds, 3.4% hits. AID 1347076, 2019; also: nearly all actives have a fitted effect of over 60% in size
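In this primary screen, KB-V1 cells overexpressing P-gp are incubated with library compounds (lowest to highest concentration) for 72 h at 37 degrees C before a luminescent ATP viability read.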
SW480 rereplic: A quantitative high throughput screen for small molecules that induce DNA re-replication in SW480 colon adenocarcinoma cells. SW480 DNA re-replication, Hoechst DNA content imaging, 48 h. Potency, µM (doses to about 46.1 µM), hits mostly activators. 340,000 compounds, 1.8% hits; also: nearly all actives have a fitted effect of over 55% in size
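SW480 cells exposed to compounds for 48 hr at 37 C, 5% CO2, then Hoechst-stained 40 min. Nuclear DNA content imaged by fluorescence scanning (405 nm excitation, 500-530 nm emission); re-replication scored as increased high-intensity nuclei.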
ELG1 DNA repair: qHTS screen for small molecules that inhibit ELG1-dependent DNA repair in human embryonic kidney (HEK293T) cells expressing luciferase-tagged ELG1; 330,000 compounds, 2.3% hits; AID 504467, 2011; HEK293T ELG1-luciferase reporter, luminescence, 16 h; DNA damage induced by 5-fluorouridine; Potency, µM (highest dose often 46.1 µM), most hits filed as inhibitors; also: nearly all actives have a fitted effect of over 55% in size
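DMSO vehicle served as the neutral condition. Each well held 2,000 cells given 5-fluorouridine plus compound; after 16 hr at 37 °C/5% CO2, ONE-Glo was added and luciferase measured 30 min later.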
Large screens that a line does not name were inactive. Sampled rows, rich in hits. Any-hit rate of the full collection: about 8.1%. Calls follow the shape of the dose curve; as a rule, active = well fitted curve in the direction sought with a large enough effect; inconclusive = small, poorly fitted or top-dose-only effect, or another doubt; inactive = no such curve, though single readings can be large; an effect the other way counts as inactive or inconclusive.

C=CCNc1nc(C)c(C(C)=O)cc1C#N	none
CCCOCCOC(=O)c1[nH]c2c(c1C)C(=O)CC(c1cc(OC)ccc1OC)C2 (configuration not stated)	KB-3-1 tox 5.8µM, MCF10A rerep inconclusive, KB-V1 cytotox 5.8µM, SW480 rereplic 3.66µM, ELG1 DNA repair inconclusive
O=C(OC(C(=O)N1CCOCC1)c1ccccc1)c1c2c(nc3ccccc13)CCCC2 (configuration not stated)	none (no result: MCF10A rerep, SW480 rereplic, ELG1 DNA repair)
Cc1cccc(NC(=O)N2CCC(c3nc4ccccc4o3)CC2)c1	KB-V1 cytotox 18µM
CN1CC(=O)N(CC(=O)Nc2cccc(C#N)c2)c2ccccc2C1=O	none (no result: MCF10A rerep, SW480 rereplic, ELG1 DNA repair)
COc1ccc(S(=O)(=O)N2CCC(NC(=O)OCc3c(Cl)cccc3Cl)CC2)cc1	MCF10A rerep inconclusive, KB-V1 cytotox 8.2µM
COc1cc(C2C(C#N)=C(SC)NC3=C2C(=O)CCC3)ccc1O (configuration not stated)	none
COc1ccc(/C=C/c2cc(=O)c3cc(Cl)ccc3o2)cc1	MCF10A rerep 21µM, KB-V1 cytotox inconclusive, SW480 rereplic inconclusive, ELG1 DNA repair inconclusive
Cc1cccc(N2C(=O)C(Oc3ccc(Cl)cc3Cl)C2C=O)c1C (configuration not stated)	KB-3-1 tox inconclusive, MCF10A rerep 18.4µM, KB-V1 cytotox inconclusive, SW480 rereplic inconclusive
COc1ccc(OC)c(C2=Nn3c(nnc3-c3cc(OC)c(OC)c(OC)c3)SC2)c1	KB-V1 cytotox 1.3µM, ELG1 DNA repair inconclusive
Nc1cc(=O)[nH]c(SCCSc2ccc(F)cc2)n1	KB-3-1 tox inconclusive, KB-V1 cytotox inconclusive
COc1cc2c(cc1NC(=O)c1cccc(S(=O)(=O)N(C)C)c1)oc1ccccc12	MCF10A rerep inconclusive, KB-V1 cytotox 10µM, SW480 rereplic inconclusive, ELG1 DNA repair inconclusive
N#Cc1c(N2CCOCC2)nc(-c2ccco2)c2c1CCCC2	MCF10A rerep inconclusive, SW480 rereplic inconclusive, ELG1 DNA repair inconclusive
O=C(CCCN=C1NS(=O)(=O)c2ccccc21)OCC(=O)c1ccccc1Cl	MCF10A rerep 3.7µM
COc1cccc(NC(=O)CSc2nc3cc(OC)c(OC)cc3c3nc(-c4ccccc4)nn23)c1	KB-V1 cytotox inconclusive (no result: MCF10A rerep, SW480 rereplic, ELG1 DNA repair)
COc1cccc(-c2nc(CS(=O)(=O)CC(=O)NCCc3ccc(C)cc3)c(C)o2)c1	none
CCOC(=O)c1snc(C(=O)NC2CCCCC2)c1N	ELG1 DNA repair inconclusive
CCNC(=S)Nc1scc(-c2ccccc2)c1C(=O)OCC	KB-3-1 tox inconclusive, MCF10A rerep inconclusive, KB-V1 cytotox inconclusive
CN(C)c1ccc(C(=O)OCC(=O)N2CCCC2)cc1	ELG1 DNA repair inconclusive
CC(=O)Nc1ccc(S(=O)(=O)N2CCSc3ccccc32)cc1	KB-3-1 tox 5.8µM, MCF10A rerep 6.51µM, SW480 rereplic 3.66µM, ELG1 DNA repair inconclusive
O=C(c1ccccn1)N(Cc1ccco1)C1(C(=O)Nc2ccc(Br)cc2)CCCCC1	none (no result: MCF10A rerep, SW480 rereplic, ELG1 DNA repair)
COCCCn1c(SCc2cccc(C(F)(F)F)c2)nc2cc(OC)c(OC)cc2c1=N	ELG1 DNA repair inconclusive
COc1cc2nc(NC(=O)c3ccc(S(=O)(=O)N4CCc5ccccc54)cc3)sc2cc1OC	KB-3-1 tox inconclusive, KB-V1 cytotox 7.31µM (no result: MCF10A rerep, SW480 rereplic, ELG1 DNA repair)
CC(NC(=O)c1cccnc1)C(=O)O (configuration not stated)	SW480 rereplic 1.03µM
COc1cccc(CN2CCC2(C)C(=O)Nc2ccc(C)c(O)c2)c1F (configuration not stated)	KB-V1 cytotox inconclusive (no result: MCF10A rerep, SW480 rereplic, ELG1 DNA repair)
CCn1c(SC(C)C(=O)Nc2ccc(C)cc2)nnc1-c1ccccc1 (configuration not stated)	none (no result: MCF10A rerep, SW480 rereplic, ELG1 DNA repair)
CCCCCc1ccc(S(=O)(=O)Nc2cc(C)ccn2)cc1	ELG1 DNA repair 10.3µM
CSc1ccc(/C=C(\NC(=O)c2ccc(C)cc2)C(=O)NN)cc1	ELG1 DNA repair 18µM
CCOc1ccccc1N1CCN(C2=C(NS(=O)(=O)c3cccs3)C(=O)c3ccccc3C2=O)CC1	KB-3-1 tox inconclusive, MCF10A rerep 23µM, KB-V1 cytotox inconclusive, ELG1 DNA repair 23µM
CCC(CC)C(=O)c1c[nH]c(C(=O)NCc2ccc(F)cc2)c1	none
COCCn1c(CN2CCN(c3cccc(Cl)c3)CC2)nc2c1c(=O)n(C)c(=O)n2C	KB-V1 cytotox inconclusive, ELG1 DNA repair 15µM
CCc1nnc2c(N(C)S(=O)(=O)c3ccc(C)cc3)nc3ccccc3n12	none
Cc1ccc(C)c(NC(=O)C2CCCN(S(=O)(=O)c3c(C)noc3/C=C/N(C)C)C2)c1 (configuration not stated)	MCF10A rerep 18µM
Cc1cccc(C)c1OCc1nc2ccccc2c(=O)n1/N=C/c1c[nH]c2ccccc12	KB-3-1 tox inconclusive, KB-V1 cytotox inconclusive, ELG1 DNA repair 8.2µM
CCn1ncc(CN2CCCC(C(=O)c3cccc(OC(C)C)c3)C2)c1C (configuration not stated)	MCF10A rerep 23µM
COc1ccc(CC(=O)Nc2nnc(C(C)C)s2)cc1	none
CC(C)CNC(=O)C1(C)CCCN1C(=O)c1c(Cl)cccc1Cl (configuration not stated)	none (no result: MCF10A rerep, SW480 rereplic, ELG1 DNA repair)
CCOc1cc(Br)c(CC(=O)NC2CCCCCC2)cc1OCC	MCF10A rerep inconclusive, KB-V1 cytotox 10µM
COc1ccc(NC(=O)c2ccc(CN3CCN(c4ccccc4)CC3)cc2)cc1OC	KB-3-1 tox inconclusive, KB-V1 cytotox 16.4µM, ELG1 DNA repair inconclusive
COc1cc(Nc2ccn3nc(-c4ccc(F)cc4)cc3n2)cc(OC)c1OC	none (no result: MCF10A rerep, SW480 rereplic, ELG1 DNA repair)
Cc1ccc2cc3c(N)c(C(=O)N4CC(=O)Nc5ccccc54)sc3nc2c1	none (no result: KB-3-1 tox, MCF10A rerep, KB-V1 cytotox, SW480 rereplic)
O=C(c1ccncc1)N1CCN(S(=O)(=O)c2ccccc2Br)CC1	none
Nc1nonc1-n1nnc(C(=O)N/N=C/c2ccccc2)c1CN1CCc2ccccc21	KB-3-1 tox inconclusive
Cc1ccc(-n2nnnc2-c2cnc3ccc(Cl)cc3c2-c2ccccc2)cc1	KB-3-1 tox 7.3µM, MCF10A rerep 21µM, KB-V1 cytotox inconclusive, SW480 rereplic inconclusive
CCOC(=O)c1[nH]c(C)c(C(=O)N2CCN(c3ccccc3)CC2)c1C	KB-V1 cytotox 16.4µM
COc1ccc(CCNc2oc(-c3cccc4ccccc34)nc2P(=O)(OC)OC)cc1OC	MCF10A rerep inconclusive, KB-V1 cytotox 11.6µM, SW480 rereplic inconclusive, ELG1 DNA repair inconclusive
COc1nc(-c2cccs2)cc(-c2ccc(C)cc2)c1C#N	KB-3-1 tox 15.8µM, MCF10A rerep inconclusive, KB-V1 cytotox 11.2µM, SW480 rereplic 3.98µM
CCCCCCN1C=CC(=C2C(=O)c3ccccc3C2=O)C=C1	KB-3-1 tox inconclusive, ELG1 DNA repair inconclusive
O=C(COc1cccc(OC(F)F)c1)Nc1ccc(SC(F)F)cc1	none

Screening results: PubChem, National Center for Advancing Translational Sciences (NCATS)
